{"source": "PubChem BioAssay (Tox21)", "note": "Records with an inconclusive call do not appear. Active and inactive are the calls of the source. The call rests on the fitted dose curve; in most records, active means well fitted curve in the direction sought with a large enough effect in the repeat runs; inconclusive means weak or mixed curves; inactive means no such curve, though single readings can be large; an effect the other way counts as inactive or inconclusive. Further: nearly all actives have a fitted effect of over 50% in size. On the % scale 0 is the no-effect control and ±100 the full control effect.", "data": [{"experiment": "qHTS RealTime-Glo MT Cell Viability Assay in HepG2 cells - 16 hour (AID 1224885)", "settings": "RealTime-Glo luminescence; series mostly up to 76.8 µM; activity change, negative = cytotoxic: at the top concentration", "procedure,_shortened": "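qHTS, HepG2, 600 cells/well, RealTime-Glo (NanoLuc + prosubstrate) added with cells; 5 h preincubation; DMSO compound addition; 37 C; luminescence at 0/8/16/24/32/40 h.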", "values": [{"smiles": "C=C(C)CS(=O)(=O)O", "activity change, negative = cytotoxic": "0.361% (inactive)"}, {"smiles": "Brc1c(NC2=NCCN2)ccc2nccnc12", "activity change, negative = cytotoxic": "0.0611% [at 35.3 µM] (inactive)"}, {"smiles": "CCN1CCC[C@H]1CNC(=O)c1c(O)c(Cl)cc(Cl)c1OC", "activity change, negative = cytotoxic": "2.33% [at 35.3 µM] (inactive)"}, {"smiles": "O=C(O)Cc1ccc(CCNS(=O)(=O)c2ccc(Cl)cc2)cc1", "activity change, negative = cytotoxic": "5.04% [at 35.3 µM] (inactive)"}, {"smiles": "CCOc1ccc(C(=O)OCCN(CC)CC)cc1", "activity change, negative = cytotoxic": "0.178% [at 35.3 µM] (inactive)"}, {"smiles": "CCOC(=O)CCC(C)=O", "activity change, negative = cytotoxic": "6.66% (inactive)"}, {"smiles": "CCO[Si](CCC1CCC2OC2C1)(OCC)OCC", "note": "(configuration not stated)", "activity change, negative = cytotoxic": "2.04% (inactive)"}, {"smiles": "CCN1CCC[C@H]1CNC(=O)c1cc(S(N)(=O)=O)ccc1OC", "activity change, negative = cytotoxic": "1.3% [at 35.3 µM] (inactive)"}, {"smiles": "CC(C)=CCCC(C)CC(=O)O", "note": "(configuration not stated)", "activity change, negative = cytotoxic": "2.83% (inactive)"}, {"smiles": "CCOC(=O)c1c(C)n(C)c2ccc(O)cc12", "activity change, negative = cytotoxic": "-5.35% [at 35.3 µM] (inactive)"}, {"smiles": "COc1c(N2C[C@@H]3CCCN[C@@H]3C2)c(F)cc2c(=O)c(C(=O)O)cn(C3CC3)c12", "activity change, negative = cytotoxic": "-0.156% [at 35.3 µM] (inactive)"}, {"smiles": "CC(C)OC(=O)c1ccccc1", "activity change, negative = cytotoxic": "4.22% (inactive)"}]}, {"experiment": "qHTS RealTime-Glo MT Cell Viability Assay in HEK293 cells - 24 hour (AID 1224886); further: potency means the concentration at half of the fitted maximal effect; on activity change, negative = cytotoxicity: top concentration of the series differs between compounds", "settings": "RealTime-Glo luminescence; series mostly up to 76.8 µM; activity change, negative = cytotoxicity: at the top concentration", "procedure,_shortened": "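Assay medium contained NanoLuc luciferase plus cell-permeant prosubstrate, added with HEK293 cells at 600 cells/well. After 5 h at 37 C/5% CO2 compounds were added; plates stayed at 37 C for 40 h with serial luminescence reads.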", "values": [{"smiles": "Nc1ccc(S(=O)(=O)Nc2ccnn2-c2ccccc2)cc1", "activity change, negative = cytotoxicity": "7.4% [at 15.8 µM] (inactive)"}, {"smiles": "Nc1c2c(nc3ccccc13)CCCC2O", "note": "(configuration not stated)", "activity change, negative = cytotoxicity": "5.38% [at 35.3 µM] (inactive)"}, {"smiles": "C[N+](C)(C)CCCCCC[N+](C)(C)C", "Potency": "inactive"}, {"smiles": "CCc1ccc(O)c(OC)c1", "activity change, negative = cytotoxicity": "8.88% (inactive)"}, {"smiles": "OC(CCN1CCCCC1)(c1ccccc1)C1CC2C=CC1C2", "note": "(configuration not stated)", "activity change, negative = cytotoxicity": "-12.1% [at 35.3 µM] (inactive)"}, {"smiles": "C=CCS(=O)(=O)O", "activity change, negative = cytotoxicity": "-2.27% (inactive)"}, {"smiles": "CN(C(=O)c1c(O)c2ccccc2n(C)c1=O)c1ccccc1", "activity change, negative = cytotoxicity": "6.52% [at 35.3 µM] (inactive)"}, {"smiles": "COC(=O)CCSCCC(=O)OC", "activity change, negative = cytotoxicity": "0.338% (inactive)"}, {"smiles": "CC(C)(O)C(=O)c1ccccc1", "activity change, negative = cytotoxicity": "-0.155% (inactive)"}, {"smiles": "CCCCCOC(=O)CCCCC", "activity change, negative = cytotoxicity": "5.28% (inactive)"}, {"smiles": "OCCOc1ccc(OCCO)cc1", "activity change, negative = cytotoxicity": "15.1% (inactive)"}, {"smiles": "N[C@H]1CN(c2c(F)cc3c(=O)c(C(=O)O)cn(C4C[C@H]4F)c3c2Cl)CC12CC2", "note": "(some centres not stated)", "activity change, negative = cytotoxicity": "-1.46% [at 35.3 µM] (inactive)"}, {"smiles": "COc1ccc2c(c1)c(CC(=O)OCC(=O)O)c(C)n2C(=O)c1ccc(Cl)cc1", "activity change, negative = cytotoxicity": "7.5% [at 35.3 µM] (inactive)"}, {"smiles": "COc1ccc2c(c1)CCCC2=O", "activity change, negative = cytotoxicity": "-0.605% [at 35.3 µM] (inactive)"}, {"smiles": "OC[C@]1(O)OC[C@@H](O)[C@H](O)[C@@H]1O", "Potency": "inactive"}, {"smiles": "NC(=O)Nc1ccccc1", "activity change, negative = cytotoxicity": "4.41% (inactive)"}, {"smiles": "CCS(=O)(=O)c1ccc(OC)c(C(=O)OC)c1", "activity change, negative = cytotoxicity": "4.74% [at 35.3 µM] (inactive)"}, {"smiles": "COc1ccc(CCN(C)CCCC(C#N)(c2cc(OC)c(OC)c(OC)c2)C(C)C)cc1OC", "note": "(configuration not stated)", "Potency": "21.3 µM (active)"}, {"smiles": "CCCC(=O)O[C@]1(C(=O)CO)CC[C@H]2[C@@H]3CCC4=CC(=O)CC[C@]4(C)[C@H]3[C@@H](O)C[C@@]21C", "activity change, negative = cytotoxicity": "0.525% [at 35.3 µM] (inactive)"}, {"smiles": "CCCCCCOC(=O)CCCCC(=O)OCCCCCC", "activity change, negative = cytotoxicity": "8.07% (inactive)"}, {"smiles": "CCOC(C)(C)C", "activity change, negative = cytotoxicity": "7.61% (inactive)"}, {"smiles": "CCO/C([O-])=N/c1c[n+](N2CCOCC2)no1", "activity change, negative = cytotoxicity": "5.17% [at 35.3 µM] (inactive)"}, {"smiles": "O=C1CCCCCCCCCCCN1", "Potency": "inactive"}, {"smiles": "C=C(C)CS(=O)(=O)O", "activity change, negative = cytotoxicity": "0.717% (inactive)"}, {"smiles": "Brc1c(NC2=NCCN2)ccc2nccnc12", "activity change, negative = cytotoxicity": "-1.7% [at 35.3 µM] (inactive)"}, {"smiles": "CCN1CCC[C@H]1CNC(=O)c1c(O)c(Cl)cc(Cl)c1OC", "activity change, negative = cytotoxicity": "3.67% [at 35.3 µM] (inactive)"}, {"smiles": "O=C(O)Cc1ccc(CCNS(=O)(=O)c2ccc(Cl)cc2)cc1", "activity change, negative = cytotoxicity": "-1.38% [at 35.3 µM] (inactive)"}, {"smiles": "CCOc1ccc(C(=O)OCCN(CC)CC)cc1", "activity change, negative = cytotoxicity": "3.76% [at 35.3 µM] (inactive)"}, {"smiles": "CCOC(=O)CCC(C)=O", "activity change, negative = cytotoxicity": "-11.2% (inactive)"}, {"smiles": "CCO[Si](CCC1CCC2OC2C1)(OCC)OCC", "note": "(configuration not stated)", "activity change, negative = cytotoxicity": "7.59% (inactive)"}, {"smiles": "CCN1CCC[C@H]1CNC(=O)c1cc(S(N)(=O)=O)ccc1OC", "activity change, negative = cytotoxicity": "0.095% [at 35.3 µM] (inactive)"}, {"smiles": "CC(C)=CCCC(C)CC(=O)O", "note": "(configuration not stated)", "activity change, negative = cytotoxicity": "6.14% (inactive)"}, {"smiles": "CCOC(=O)c1c(C)n(C)c2ccc(O)cc12", "activity change, negative = cytotoxicity": "-20.4% [at 35.3 µM] (inactive)"}, {"smiles": "COc1c(N2C[C@@H]3CCCN[C@@H]3C2)c(F)cc2c(=O)c(C(=O)O)cn(C3CC3)c12", "activity change, negative = cytotoxicity": "4.29% [at 35.3 µM] (inactive)"}, {"smiles": "CC(C)OC(=O)c1ccccc1", "activity change, negative = cytotoxicity": "3.99% (inactive)"}]}]}
